USP17 block: inhibitors of human USP17 deubiquitinase; 47,000 tested, 6.5% active; purified USP17, Ub-rhodamine cleavage fluorescence, 3 h; AID 1645855, 2021; inhibition, % at 50 µM
USP30 block: inhibitors of human USP30 deubiquitinase | inhibition, % at 25 µM | purified USP30, Ub-rhodamine cleavage fluorescence | Ubiquitin carboxyl-terminal hydrolase 30 (Homo sapiens), Q70CQ3 | 47,000 tested, 5.3% active
USP8 inh: inhibitors of human USP8 deubiquitinase | Ubiquitin carboxyl-terminal hydrolase 8 (Homo sapiens), P40818 | purified USP8, Ub-rhodamine cleavage fluorescence, 30 min | inhibition, % at 20 µM | 47,000 tested, 4.2% active | AID 1645853, 2021
UCHL1 block: inhibitors of human UCHL1 deubiquitinase; inhibition, % at 20 µM; AID 1645859, 2021; Ubiquitin carboxyl-terminal hydrolase isozyme L1 (Homo sapiens), P09936; 47,000 tested, 0.2% active; purified UCHL1, Ub-rhodamine cleavage fluorescence
Target sequence (P09936 whole entry, looked up): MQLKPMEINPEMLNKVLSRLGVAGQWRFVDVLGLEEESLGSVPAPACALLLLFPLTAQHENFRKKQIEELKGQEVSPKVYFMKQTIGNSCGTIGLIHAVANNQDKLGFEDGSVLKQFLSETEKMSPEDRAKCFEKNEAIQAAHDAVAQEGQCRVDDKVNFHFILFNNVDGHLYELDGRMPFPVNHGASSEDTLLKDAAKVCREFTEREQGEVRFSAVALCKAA
USP7 inh: inhibitors of human USP7 deubiquitinase; Ubiquitin carboxyl-terminal hydrolase 7 (Homo sapiens), Q93009; purified USP7, Ub-rhodamine cleavage fluorescence; 47,000 tested, 0.3% active; inhibition, % at 20 µM
USP10 block: inhibitors of human USP10 deubiquitinase; AID 1645856, 2021; Ubiquitin carboxyl-terminal hydrolase 10 (Homo sapiens), Q14694; 47,000 tested, 1.1% active; inhibition, % at 20 µM; purified USP10, Ub-rhodamine fluorescence, 60 min
Active calls of the source: *. Compounds with a hit are over-represented: about 13% of the library has one in this group of screens. Cut-off read from the data, not from the text of the source: active = inhibition above about 30%; inactive = the rest.

For COCCCNC(=O)c1ccc(Cn2c(=O)c3ccccc3n(CC(=O)Nc3ccc4c(c3)OCCO4)c2=O)cc1 the results were USP17 block -0.7, USP30 block -3.7, USP8 inh 31.6*, UCHL1 block 3.6, USP7 inh 7.2 and USP10 block 28.7.
Screening CCc1cc(=O)n(CC(=O)Nc2cccc(F)c2)c(N2CCOCC2)n1 returned USP17 block 9.2, USP30 block 16.5, USP8 inh 10.9, UCHL1 block 0.8, USP7 inh -1.0 and USP10 block -0.7.
For COc1ccc(S(=O)(=O)c2cnc3ccc(Cl)cc3c2NCc2ccccc2)cc1 the results were USP17 block 2.0, USP30 block 30.4*, USP8 inh 4.5, UCHL1 block 5.6, USP7 inh 6.3 and USP10 block 6.5.
Screening COc1ccc(C(=O)c2conc2C(C)=O)cc1 returned USP17 block 1.0, USP30 block -2.8, USP8 inh 2.4, UCHL1 block -3.3, USP7 inh -0.6 and USP10 block -0.3.
O=C(Nc1ccccc1-c1nc2ccccc2[nH]1)c1sc2ccccc2c1Cl was read as USP17 block 83.2*, USP30 block 3.9, USP8 inh 59.2*, UCHL1 block 2.8, USP7 inh 32.0* and USP10 block 32.9*.
CC1=C(C(=O)c2ccc(Cl)cc2)C(c2ccc(C(C)C)cc2)NC(=O)N1 (configuration not stated) was read as USP17 block 31.9*, USP30 block -106.5, USP8 inh 72.6*, UCHL1 block -1.8, USP7 inh -36.0 and USP10 block -4.7.
`O=C(Cn1cnc2cc3c(cc21)OCCO3)N1CCCC1` gave USP17 block -15.5, USP30 block -40.7, USP8 inh -14.6, UCHL1 block -2.5, USP7 inh -0.4 and USP10 block -2.0.
Screening CSC1=N/C(=C/c2ccccc2)C(=O)N1c1ccc(F)c(Cl)c1 returned USP17 block 24.5, USP30 block 33.0*, USP8 inh 13.6, UCHL1 block 0.7, USP7 inh 7.9 and USP10 block 0.8.
Fc1ccc(OCCn2c(COc3ccccc3)nc3ccccc32)cc1 was read as USP17 block 23.0, USP30 block 15.7, USP8 inh 4.6, UCHL1 block 8.8, USP7 inh -11.6 and USP10 block 16.6.
`Cc1ccc2c(c1)N(C(=O)Cn1c(C)nc3c(c1=O)CCN(Cc1ccccc1)C3)CCO2` gave USP17 block -0.4, USP30 block -15.7, USP8 inh -3.9, UCHL1 block 3.2, USP7 inh 0.4 and USP10 block -3.2.
Screening C[C@@H](NC(=O)c1ccc2c(c1)OCCO2)c1nc2cc(-c3ccccc3F)ncn2n1 returned USP17 block 65.9*, USP30 block 77.8*, USP8 inh -6.2, UCHL1 block 1.8, USP7 inh 7.4 and USP10 block 4.9.
For O=C(NC1CCCC1)c1cc(-c2cccnc2)n(-c2ccccc2)n1 the results were USP17 block 23.7, USP30 block 32.5*, USP8 inh 21.3, UCHL1 block 0.7, USP7 inh 3.4 and USP10 block 2.4.
Screening O=C(Oc1ccc(-c2nccc(-c3cccs3)n2)cc1)c1ccccc1 returned USP17 block 28.3, USP30 block 20.1, USP8 inh 5.8, UCHL1 block 2.1, USP7 inh 4.0 and USP10 block 6.1.
Screening O=C(Nc1ccccc1)c1ccc(N2CCCC2)c([N+](=O)[O-])c1 returned USP17 block -21.5, USP30 block -7.3, USP8 inh -57.5, UCHL1 block -0.2, USP7 inh -5.7 and USP10 block 5.5.
CCc1ccc(NC(=O)Cn2c(N3CCOCC3)nc3cc(C)n(C)c3c2=O)cc1 was read as USP17 block 39.6*, USP30 block 33.4*, USP8 inh 13.9, UCHL1 block -0.4, USP7 inh 0.7 and USP10 block -5.4.
COc1ccc(Cl)cc1NC(=O)CN1CCCCCC1 was read as USP17 block 0.0, USP30 block 7.1, USP8 inh 7.6, UCHL1 block 0.5, USP7 inh 3.5 and USP10 block 5.1.
`O=C(c1cc(-c2ccn(C3CCCC3)n2)n2ccccc12)N1CCCC1` gave USP17 block -28.3, USP30 block -58.8, USP8 inh -5.0, UCHL1 block 2.3, USP7 inh -10.1 and USP10 block -2.7.
Screening COc1cc(O)c2c(c1)OC(C)CC2=O (configuration not stated) returned USP17 block -19.8, USP30 block -19.3, USP8 inh -6.6, UCHL1 block -0.8, USP7 inh -3.7 and USP10 block -1.3.
For NC(=O)c1cc2ccccc2nc1C1CCN(C(=O)COc2ccc(F)cc2F)CC1 the results were USP17 block -18.1, USP30 block -9.1, USP8 inh -30.1, UCHL1 block -0.1, USP7 inh -3.0 and USP10 block -0.3.
CCOC(=O)c1cc(S(=O)(=O)N2CCc3cc(OC)c(OC)cc3C2C)cn1C (configuration not stated) was read as USP17 block -3.1, USP30 block -40.5, USP8 inh 1.3, UCHL1 block 3.7, USP7 inh 1.9 and USP10 block -3.0.
`Cc1ccc(-n2nc(C(=O)Nc3ccc(C)cn3)c3ncn(C)c(=O)c32)cc1` gave USP17 block 74.8*, USP30 block 26.4, USP8 inh 72.0*, UCHL1 block 13.8, USP7 inh 30.0 and USP10 block 31.3*.
Screening Oc1sc(C=Nc2cc(Cl)ccc2Cl)c2ccccc12 returned USP17 block 54.2*, USP30 block -57.7, USP8 inh 46.8*, UCHL1 block -9.4, USP7 inh -4.5 and USP10 block -9.6.
CC(C)CNC(=O)c1cc(=O)[nH]c2ccc(S(=O)(=O)Nc3ccc(F)cc3)cc12 was read as USP17 block 36.1*, USP30 block 25.3, USP8 inh 3.5, UCHL1 block -0.2, USP7 inh -4.0 and USP10 block 2.0.
`Cc1cc2nc(SCC(=O)c3ccc(O)cc3)[nH]c2cc1C` gave USP17 block 49.1*, USP30 block 26.6, USP8 inh 27.6, UCHL1 block -1.7, USP7 inh 13.2 and USP10 block 11.9.
c1ccc(-c2cc3c(NCc4ccccn4)ncnc3s2)cc1 was read as USP17 block 35.1*, USP30 block 26.2, USP8 inh 20.8, UCHL1 block 6.9, USP7 inh -4.3 and USP10 block 5.1.
COc1ccc(Cl)cc1-c1nc(-c2ccc(=O)[nH]c2)no1 was read as USP17 block -38.6, USP30 block -163.7, USP8 inh -63.4, UCHL1 block -26.9, USP7 inh -33.1 and USP10 block -5.5.
